Screening data from PubChem BioAssay.
TDP1 cell CPT = DT40-hTDP1 cell growth loss with CPT; chicken DT40 Tdp1-/-;hTDP1 cells + 20 nM CPT, ATP luminescence, 48 h; Potency, µM (series often up to 46.2 µM), most hits filed as inhibitors; actives 12% (n = 420,000); AID 686979; also: nearly all actives have a fitted effect of over 55% in size
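Chicken DT40 Tdp1-/- cells stably complemented with human TDP1 were seeded at 400 cells/well in medium containing 20 nM camptothecin, exposed to pin-transferred compounds, and grown at 37 °C for at least 48 hr. Viability was read as ATP luminescence.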
DT40 TDP1 no CPT = qHTS for Inhibitors of human tyrosyl-DNA phosphodiesterase 1 (TDP1): qHTS in cells in absence of CPT | DT40 Tdp1-/- hTDP1 cells, no CPT, ATP luminescence, 48 h | Potency, µM (doses to about 46.2 µM), most hits filed as inhibitors | actives 15% (n = 420,000) | AID 686978, 2013; also: nearly all actives have a fitted effect of over 55% in size
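Camptothecin absent (DMSO only). Human TDP1-complemented DT40 knockout cells, 400 cells/well, 37 °C for minimum 48 hr; ATP measured via CellTiter-Glo, 30 min dark incubation, luminescence.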
IL1B secr inh = inflammasome signaling inhibition, IL-1 beta readout; THP-1 LPS/ATP IL-1B secretion, AlphaLISA, 16 h; active compounds read low; activity change, % at 57.5 µM; actives 4.7% (n = 360,000); in the data active = activity change below about -50%; inconclusive = mostly about -30% to -49%
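Secreted IL-1B measured by AlphaLISA bead assay after 16 h compound exposure of THP-1 cells; compounds (final up to 57.5 uM) added 1 h before LPS (250 ng/mL) and ATP (1.25 mM) stimulation; lower signal means less secretion.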
HT1080NT lethal = kills 2HG-producing HT-1080-NT fibrosarcoma cells. HT-1080-NT fibrosarcoma viability, CellTiter-Glo ATP luminescence, 48 h. Potency, µM (highest dose often 46.1 µM), hits mostly cytotoxic. actives 1.6% (n = 360,000). AID 686970;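 also: NT is the 2HG producing partner of a matched IDH1 knockdown line; nearly all actives have a fitted effect of over 55% in size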
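A 48-hour cytotoxicity screen used HT-1080-NT cells plated 2 hours before compound delivery. ATP-based CellTiter-Glo luminescence measured viability, normalized to DMSO and no-cell controls.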
HT1080 IDH1KD tx = kills HT-1080 cells with IDH1 knockdown. HT-1080 IDH1 knockdown viability, ATP luminescence, 48 h. Potency, µM (doses to about 46.1 µM), hits mostly cytotoxic. actives 2% (n = 360,000). AID 686971
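Cytotoxicity counter-line: IDH1KD HT-1080, 48 h, CellTiter-Glo. Curves classed by r2, magnitude and activity.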
Of the large screens only hits and unclear results are named; the others gave an inactive call. This is a sample that favours compounds with a hit; in the whole collection about 19% have one here. Unless noted, calls follow the shape of the dose curve; as a rule, active = well fitted curve in the direction sought with a large enough effect; inconclusive = small, poorly fitted or top-dose-only effect, or another doubt; inactive = no such curve, though single readings can be large; an effect the other way counts as inactive or inconclusive.

N/C(=N\OC(=O)/C=C/c1ccccc1)c1ccccn1	none
Cc1csc(NC(=O)CSc2nnc(C)s2)n1	none
Cc1ccc(NC(=O)CSc2nc3c(sc4ccccc43)c(=O)n2CCCC(=O)NC2CCCC2)cc1C	none (no result: IL1B secr inh, HT1080NT lethal, HT1080 IDH1KD tx)
O=C(Cc1cccc(NC(=O)C2CCCN(C(=O)C3CCCC3)C2)c1)Nc1ccc(C(=O)N2CCOCC2)cc1 (stereo not drawn)	TDP1 cell CPT 16µM, DT40 TDP1 no CPT inconclusive
CCN(CC)S(=O)(=O)c1cccc(C(=O)N[C@H](C(=O)NCc2ccc(Cl)cc2)C(C)C)c1	TDP1 cell CPT 23µM, DT40 TDP1 no CPT 15µM
COC(=O)c1c(-c2ccc(OC)c(OC)c2)csc1N	none
CSc1nc2ccc(NC(=O)c3nn(C(C)C)c(=O)c4ccccc34)cc2s1	TDP1 cell CPT 18µM, DT40 TDP1 no CPT inconclusive, IL1B secr inh -52
COC(=O)c1cccc(NS(=O)(=O)c2ccc(OC)c(OC)c2)c1C	TDP1 cell CPT inconclusive, DT40 TDP1 no CPT inconclusive
COc1ccc(OCC(O)CNC2CCCC2)cc1 (stereo not drawn)	DT40 TDP1 no CPT inconclusive
CCOC(=O)c1c(C)[nH]c(C(=O)C(C)OC(=O)c2cccc(OCc3c(C)noc3C)c2)c1C (stereo not drawn)	TDP1 cell CPT 21µM, DT40 TDP1 no CPT 18µM, IL1B secr inh inconclusive, HT1080 IDH1KD tx inconclusive
CN(c1ccccc1)S(=O)(=O)c1cc(C(=O)OCC(=O)c2c(N)n(C)c(=O)n(C)c2=O)ccc1Cl	TDP1 cell CPT 26µM, DT40 TDP1 no CPT inconclusive
O=C(Nc1ccccc1)c1ccc(NCCc2ccccc2)c([N+](=O)[O-])c1	none
CCOc1ccc(S(=O)(=O)N2CC(=O)Nc3ccccc32)cc1	TDP1 cell CPT inconclusive, DT40 TDP1 no CPT inconclusive, HT1080NT lethal inconclusive, HT1080 IDH1KD tx 12µM
COc1ccc(NC(=O)CSc2nc(-c3ccc(OC)cc3)cc(=O)[nH]2)cc1	none (no result: IL1B secr inh, HT1080NT lethal, HT1080 IDH1KD tx)
Cc1cc(C)nc(N(C#N)CN2C(=O)c3ccccc3S2(=O)=O)n1	TDP1 cell CPT inconclusive, DT40 TDP1 no CPT 15µM
CC1=C(C)C(=O)C(N2CCOCC2)=CC1=O	TDP1 cell CPT 16µM, DT40 TDP1 no CPT 15µM
O=C(NCc1ccccc1CN1CCCC1)c1cccc(S(=O)(=O)N2CCOCC2)c1	none
COc1ccc(C(=O)O/N=C(\N)Cc2ccc(Cl)c(Cl)c2)cc1OC	TDP1 cell CPT 16.4µM, DT40 TDP1 no CPT inconclusive, HT1080NT lethal 14.6µM, HT1080 IDH1KD tx inconclusive
O=C(CCc1nnc(-c2ccccc2)o1)NCc1cc(F)ccc1F	none
CC(Sc1nncs1)C(=O)Nc1ccc2c(c1)OCO2 (stereo not drawn)	none
Cc1ccc(CN2C(=O)CCC2C(=O)NCCN2CCN(c3cccc(Cl)c3)CC2)cc1 (stereo not drawn)	TDP1 cell CPT inconclusive, DT40 TDP1 no CPT 15µM, IL1B secr inh inconclusive
CN(C(=O)CSc1ncnc2sc3c(c12)CCCC3)C1CCS(=O)(=O)C1 (stereo not drawn)	DT40 TDP1 no CPT inconclusive
O=C(NC1CCCCC1)c1ccc2c(c1)N(Cc1ccc(F)cc1)C(=O)c1ccccc1S2(=O)=O	none (no result: IL1B secr inh, HT1080NT lethal, HT1080 IDH1KD tx)
COc1ccc(C(=O)c2cc3cccc(OC)c3o2)cc1	none
O=C(Nc1cccc(-c2nc3cccnc3s2)c1)c1ccco1	DT40 TDP1 no CPT inconclusive
O=C(NCc1ccc2c(c1)OCO2)c1ccc2c(c1)N(Cc1ccccc1)C(=O)c1ccccc1S2=O (stereo not drawn)	DT40 TDP1 no CPT inconclusive (no result: IL1B secr inh, HT1080NT lethal, HT1080 IDH1KD tx)
Cc1cc(C)nc(Sc2nc(Cl)nc(N(c3ccccc3)c3ccccc3)n2)n1	TDP1 cell CPT inconclusive, DT40 TDP1 no CPT inconclusive, IL1B secr inh -96.9
Clc1ccccc1-c1nn2c(-c3cc(-c4ccccc4)n[nH]3)nnc2s1	TDP1 cell CPT 12.6µM, DT40 TDP1 no CPT 11.2µM (no result: IL1B secr inh, HT1080NT lethal, HT1080 IDH1KD tx)
COc1cc(Br)c(Br)c(Br)c1N	none
CCOC(=O)[C@]12CCCC=C1N(Cc1ccc(Cl)cc1Cl)C(=O)[C@H](CC(=O)NCc1cccc(C(F)(F)F)c1)C2	TDP1 cell CPT 15µM, DT40 TDP1 no CPT 18µM, IL1B secr inh -55, HT1080NT lethal 33µM, HT1080 IDH1KD tx inconclusive
CC1CCN(C(=O)C2CCCN(S(=O)(=O)c3cccc4nsnc34)C2)CC1 (stereo not drawn)	TDP1 cell CPT inconclusive
CCCCNC(=O)C[C@@H]1C[C@@]2(C(=O)OCC)CCC=C2N(Cc2ccccc2)C1=O	none
COc1cc(NC(=O)c2ccc(-c3ccc(Br)cc3)o2)ccc1NC(=O)C(C)C	TDP1 cell CPT 15µM, DT40 TDP1 no CPT 18µM
Cc1cc(Cn2nc(C(=O)NCc3cccc(Br)c3)cc2-c2ccccc2)on1	TDP1 cell CPT inconclusive, DT40 TDP1 no CPT inconclusive, IL1B secr inh -58, HT1080NT lethal inconclusive
Nc1nc(Nc2ccc(Cl)cc2)nc2ccccc12	TDP1 cell CPT 7.3µM, DT40 TDP1 no CPT 5.8µM, IL1B secr inh -119
CCOC(=O)c1cc(-c2ccccc2)n(CCCC(=O)Nc2cccc(C)c2)c1C	TDP1 cell CPT 16.4µM, DT40 TDP1 no CPT 16.4µM (no result: IL1B secr inh, HT1080NT lethal, HT1080 IDH1KD tx)
CC(C)Cn1c(=O)c2c(nc3n2CCCN3CCc2ccccc2)n(C)c1=O	TDP1 cell CPT 16µM, DT40 TDP1 no CPT 15µM, IL1B secr inh inconclusive
Cn1c(=S)c2[nH]c(SCCN3CCCC3)nc2n(C)c1=O	TDP1 cell CPT inconclusive, DT40 TDP1 no CPT 23.1µM
N#Cc1ccc(CN2CCC3(CC2)CCN(S(=O)(=O)c2ccccc2)CC3)cc1	TDP1 cell CPT inconclusive, DT40 TDP1 no CPT 16µM (no result: IL1B secr inh, HT1080NT lethal, HT1080 IDH1KD tx)
COC(=O)C1=C(CSCc2ccco2)NC(=O)NC1c1cc(C)ccc1C (stereo not drawn)	none
COc1ccccc1CN1CCCC2(CCN(C(=O)c3ccncc3)CC2)C1	none (no result: IL1B secr inh, HT1080NT lethal, HT1080 IDH1KD tx)
O=C(N/N=C1\CCCc2c1[nH]c1ccc(Cl)cc21)c1ccncc1	TDP1 cell CPT 12µM, DT40 TDP1 no CPT 10µM, IL1B secr inh inconclusive, HT1080NT lethal inconclusive, HT1080 IDH1KD tx inconclusive
CC1(c2ccc(Cl)cc2Cl)OCC(Cn2ccnc2)O1 (stereo not drawn)	TDP1 cell CPT 21µM, DT40 TDP1 no CPT 23µM, HT1080NT lethal inconclusive, HT1080 IDH1KD tx inconclusive
O=C(c1cc(-c2ccncc2)nc2ccccc12)N1CCOCC1	none
C/C(=N\Nc1nc(C(C)(C)C)cs1)c1ccccc1	TDP1 cell CPT 23µM, DT40 TDP1 no CPT 23µM
COc1ccc(C(=O)N2CCC(N3CCN(c4ccccc4)CC3)CC2)cc1OC	none
Cc1cccc(CCNS(=O)(=O)c2ccc3c(c2)NC(=O)CS3)c1	none
